Experimental data published in PubChem BioAssay (EPA / NIEHS).
Values joined by “and” are separate entries in the source; they are usually repeats but may differ in a detail not shown here. Identical values can stand only once. Records with an inconclusive call do not appear. A structure can be active in one record and inactive in another. Active and inactive are the calls of the source. Rule for the calls, unless noted: active = hit-call score of the fitted dose curve at least 0.9, where 1 is the maximum; inactive = score below 0.9.

Columns and labels:
[1] = read-out: Monokine induced gamma interferon (MIG), CXCL9 (gene 4283); assay: BSK_SAg_MIG: BioMAP Diversity Plus: SAg Assay for Monokine induced gamma interferon (MIG) Biomarker Activity (AID 2283092); settings: primary human HUVEC with PBMC; actives raise or lower the signal
Procedure, shortened: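 ELISA readout of MIG/CXCL9; primary human umbilical vein endothelial cells co-cultured with peripheral blood mononuclear cells; 24 h post-dose; gain/loss fit vs DMSO baseline.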

[2] = read-out: Interleukin-8 (IL8), CXCL8 (gene 3576); assay: BSK_SAg_IL8: BioMAP Diversity Plus: SAg Assay for Interleukin-8 (IL8) Biomarker Activity (AID 2283094); settings: primary human HUVEC with PBMC; actives raise or lower the signal
Procedure, shortened: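 ELISA read-out of IL-8 in a primary human vascular co-culture (umbilical vein endothelium plus PBMC), taken 24 h after compound addition. Values derive from bidirectional fits against DMSO negative controls.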

[3] = BSK_SAg_Proliferation: Cell Proliferation Assessment in the BioMAP Diversity Plus: SAg Assay (AID 2283095); settings: primary human HUVEC with PBMC;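 note: relative cell number as total protein by SRB absorbance in sub-confluent culture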
Procedure, shortened: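 Cells (endothelium plus PBMC, human primary) were dosed with chemical, cultured 96 h, fixed in 10% TCA and stained with 0.1% SRB. Absorbance at 560 nm gave relative protein, fitted bidirectionally relative to DMSO.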

[4] = BSK_SAg_SRB: Viability Assessment in the BioMAP Diversity Plus: SAg Assay (AID 2283096); settings: primary human HUVEC with PBMC;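 note: cells read one day after compound addition; hits may be either gain or loss of signal compared with DMSO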
Procedure, shortened: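 Total protein by sulforhodamine B staining, 24 h after dosing, in HUVEC–PBMC co-culture; DMSO-referenced bidirectional fitting.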

[5] = target: Cytochrome P450 2C19 (Homo sapiens) (UniProt P33261); assay: NVS_ADME_hCYP2C19: NovaScreen (NVS) CYP450-related Enzyme Activity (ADME) Assay for human CYP2C19 (AID 2283113; active = hit-call score of the fitted dose curve at least 0.9, where 1 is the maximum;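 for AC50: potency for inhibition seen as loss of fluorescent signal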)
Procedure, shortened: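 Biochemical CYP2C19 inhibition screen: insect-cell recombinant protein plus fluorescent substrate, 1 h, fluorescence intensity. Acetonitrile defined baseline activity. Single 10 uM concentration in duplicate, with concentration-response follow-up for actives.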

[6] = target: human CYP19A1, CYP19A1 (gene 1588) (UniProt P11511); assay: NVS_ADME_hCYP19A1: NovaScreen (NVS) CYP450-related Enzyme Activity (ADME) Assay for human CYP19A1 (AID 2283098; active = hit-call score of the fitted dose curve at least 0.9, where 1 is the maximum;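 for AC50: potency for inhibitors seen as loss of fluorescent enzyme signal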)
Procedure, shortened: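 Biochem, cell-free; recombinant enzyme + specific substrate; fluorescence intensity at 0.5 h post-dose; 10 uM duplicate primary, conc. series for actives; acetonitrile = negative control/baseline; positive and negative controls on every plate.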

[7] = target: human CYP1A1, CYP1A1 (gene 1543) (UniProt P04798); assay: NVS_ADME_hCYP1A1: NovaScreen (NVS) CYP450-related Enzyme Activity (ADME) Assay for human CYP1A1 (AID 2283100; active = hit-call score of the fitted dose curve at least 0.9, where 1 is the maximum)
Procedure, shortened: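 Inhibition of recombinant CYP1A1 turnover was assessed fluorometrically in a biochemical format 1 h after compound exposure. Testing began at 10 uM in duplicate and progressed to concentration series reaching 20 uM, with on-plate positive and negative controls.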

[8] = target: human CYP2C8, CYP2C8 (gene 1558) (UniProt P10632); assay: NVS_ADME_hCYP2C8: NovaScreen (NVS) CYP450-related Enzyme Activity (ADME) Assay for human CYP2C8 (AID 2283104)
Procedure, shortened: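 Recombinant human CYP2C8 with fluorogenic substrate, 0.5 h, fluorescence intensity; signal loss fitted versus acetonitrile. Screened in duplicate at 10 uM, then actives run in concentration-response up to 20 uM.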

[9] = target: human CYP2J2, CYP2J2 (gene 1573) (UniProt P51589); assay: NVS_ADME_hCYP2J2: NovaScreen (NVS) CYP450-related Enzyme Activity (ADME) Assay for human CYP2J2 (AID 2283106; active = hit-call score of the fitted dose curve at least 0.9, where 1 is the maximum)
Procedure, shortened: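 Cell-free assay of recombinant CYP2J2 with a fluorogenic substrate, read 1 h after dosing; loss of signal versus acetonitrile. Primary screen at 10 uM in duplicate, then concentration-response up to 20 uM for chemicals passing threshold (e.g., 30% inhibition).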

[10] = target: rat CYP2A1, Cyp2a1 (gene 24894) (UniProt P11711); assay: NVS_ADME_rCYP2A1: NovaScreen (NVS) CYP450-related Enzyme Activity (ADME) Assay for rat CYP2A1 (AID 2283114)
Procedure, shortened: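 Recombinant rat CYP2A1, cell-free, fluorogenic substrate turnover read by fluorescence intensity 0.75 h after dosing. Primary screen at 10 uM in duplicate; actives rerun as concentration-response up to 20 uM; loss of signal versus acetonitrile control.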

[11] = target: rat CYP2A2, Cyp2a2 (gene 24895) (UniProt P15149); assay: NVS_ADME_rCYP2A2: NovaScreen (NVS) CYP450-related Enzyme Activity (ADME) Assay for rat CYP2A2 (AID 2283116; active = hit-call score of the fitted dose curve at least 0.9, where 1 is the maximum)
Procedure, shortened: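 Cell-free recombinant rat CYP2A2 activity with fluorogenic substrate, fluorescence read 0.2 h after dosing. Chemicals screened at 10 uM in duplicate, hits then run in concentration-response up to 20 uM; signal loss versus acetonitrile baseline.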

[12] = target: human CYP2B6, CYP2B6 (gene 1555) (UniProt P20813); assay: NVS_ADME_hCYP2B6: NovaScreen (NVS) CYP450-related Enzyme Activity (ADME) Assay for human CYP2B6 (AID 2283101; active = hit-call score of the fitted dose curve at least 0.9, where 1 is the maximum)
Procedure, shortened: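 Fluorescence-based enzyme activity of recombinant human CYP2B6, measured 1 h post-dose against acetonitrile vehicle baseline. Screened at a single concentration of 10 uM in duplicate before concentration-response follow-up.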

[13] = target: human CYP1A2, CYP1A2 (gene 1544) (UniProt P05177); assay: NVS_ADME_hCYP1A2: NovaScreen (NVS) CYP450-related Enzyme Activity (ADME) Assay for human CYP1A2 (AID 2283102; active = hit-call score of the fitted dose curve at least 0.9, where 1 is the maximum;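 for AC50: potency for inhibition since loss of fluorescence marks reduced CYP1A2 activity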)
Procedure, shortened: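 Inhibition scored as decrease in fluorescent product versus acetonitrile negative control. Enzyme: insect-cell recombinant human CYP1A2, substrate-specific, cell-free. Reading at 0.5 h; 10 uM duplicate initial screen with positive and negative controls on every plate.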

[14] = target: human CYP2D6, CYP2D6 (gene 1565) (UniProt P10635); assay: NVS_ADME_hCYP2D6: NovaScreen (NVS) CYP450-related Enzyme Activity (ADME) Assay for human CYP2D6 (AID 2283107; active = hit-call score of the fitted dose curve at least 0.9, where 1 is the maximum)
Procedure, shortened: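 Biochemical fluorescence assay, insect-cell-derived enzyme. Read at 1 h; inhibition taken from loss of signal against acetonitrile. Screened at 10 uM in duplicate, with concentration series for actives.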

[15] = target: human CYP2C9, CYP2C9 (gene 1559) (UniProt P11712); assay: NVS_ADME_hCYP2C9: NovaScreen (NVS) CYP450-related Enzyme Activity (ADME) Assay for human CYP2C9 (AID 2283108; active = hit-call score of the fitted dose curve at least 0.9, where 1 is the maximum)
Procedure, shortened: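 Fluorescence readout of CYP2C9 activity (SF9-expressed human enzyme) at 0.75 h. The primary screen used 10 uM in duplicate, with concentration-response follow-up for actives; acetonitrile was the negative control.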

[16] = target: Cytochrome P450 3A4 (Homo sapiens) (UniProt P08684); assay: NVS_ADME_hCYP3A4: NovaScreen (NVS) CYP450-related Enzyme Activity (ADME) Assay for human CYP3A4 (AID 2283110; active = hit-call score of the fitted dose curve at least 0.9, where 1 is the maximum)
Procedure, shortened: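 Compounds were first screened in duplicate at 10 uM against recombinant CYP3A4 produced in insect cells, then actives were run in concentration series. Enzyme activity was measured by fluorescence after 0.33 hour, with acetonitrile as baseline.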

[17] = target: human CYP2A6, CYP2A6 (gene 1548) (UniProt P11509); assay: NVS_ADME_hCYP2A6: NovaScreen (NVS) CYP450-related Enzyme Activity (ADME) Assay for human CYP2A6 (AID 2283099; active = hit-call score of the fitted dose curve at least 0.9, where 1 is the maximum)
Procedure, shortened: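 Loss of fluorescence signal relative to acetonitrile vehicle reported CYP2A6 inhibition in a cell-free system using insect-cell-derived enzyme. Readings were taken at 0.5 h; top concentration in follow-up dose series was 20 uM.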

[18] = target: rat CYP1A2, Cyp1a2 (gene 24297) (UniProt P04799); assay: NVS_ADME_rCYP1A2: NovaScreen (NVS) CYP450-related Enzyme Activity (ADME) Assay for rat CYP1A2 (AID 2283115; active = hit-call score of the fitted dose curve at least 0.9, where 1 is the maximum)
Procedure, shortened: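 Cell-free recombinant rat enzyme with fluorogenic substrate, read by fluorescence intensity 1 hour after dosing. Loss of signal versus acetonitrile negative control; primary screen at 10 uM in duplicate, actives followed in concentration series.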

Measured: AC50

Chain of human CYP1A2, CYP1A2 (gene 1544) (P05177 whole entry, looked up): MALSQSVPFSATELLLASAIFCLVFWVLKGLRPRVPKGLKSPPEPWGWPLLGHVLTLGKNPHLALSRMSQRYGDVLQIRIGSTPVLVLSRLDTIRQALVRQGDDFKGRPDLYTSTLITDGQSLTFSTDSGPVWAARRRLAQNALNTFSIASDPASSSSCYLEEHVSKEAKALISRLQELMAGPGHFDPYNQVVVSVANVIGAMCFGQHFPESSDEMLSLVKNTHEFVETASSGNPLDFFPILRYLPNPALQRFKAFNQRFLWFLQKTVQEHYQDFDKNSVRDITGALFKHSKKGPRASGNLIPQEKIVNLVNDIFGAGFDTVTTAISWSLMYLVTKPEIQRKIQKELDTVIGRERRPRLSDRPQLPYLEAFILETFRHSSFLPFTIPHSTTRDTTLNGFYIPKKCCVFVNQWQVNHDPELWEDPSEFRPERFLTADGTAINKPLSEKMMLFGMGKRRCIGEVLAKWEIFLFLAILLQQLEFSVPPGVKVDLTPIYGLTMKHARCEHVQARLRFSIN
Chain of human CYP2C9, CYP2C9 (gene 1559) (P11712 whole entry, looked up): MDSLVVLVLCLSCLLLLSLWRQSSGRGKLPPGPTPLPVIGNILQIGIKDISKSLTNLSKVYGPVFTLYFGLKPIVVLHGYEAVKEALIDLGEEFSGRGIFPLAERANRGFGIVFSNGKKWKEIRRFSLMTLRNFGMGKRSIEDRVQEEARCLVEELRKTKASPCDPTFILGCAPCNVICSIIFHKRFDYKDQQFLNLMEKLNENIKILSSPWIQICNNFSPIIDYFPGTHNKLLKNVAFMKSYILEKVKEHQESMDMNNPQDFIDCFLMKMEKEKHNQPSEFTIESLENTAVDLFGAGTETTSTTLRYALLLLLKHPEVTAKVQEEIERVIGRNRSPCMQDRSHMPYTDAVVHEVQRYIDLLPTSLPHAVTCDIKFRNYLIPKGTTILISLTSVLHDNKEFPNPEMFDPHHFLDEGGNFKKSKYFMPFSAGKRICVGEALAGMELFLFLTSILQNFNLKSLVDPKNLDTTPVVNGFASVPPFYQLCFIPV
Chain of human CYP19A1, CYP19A1 (gene 1588) (P11511 whole entry, looked up): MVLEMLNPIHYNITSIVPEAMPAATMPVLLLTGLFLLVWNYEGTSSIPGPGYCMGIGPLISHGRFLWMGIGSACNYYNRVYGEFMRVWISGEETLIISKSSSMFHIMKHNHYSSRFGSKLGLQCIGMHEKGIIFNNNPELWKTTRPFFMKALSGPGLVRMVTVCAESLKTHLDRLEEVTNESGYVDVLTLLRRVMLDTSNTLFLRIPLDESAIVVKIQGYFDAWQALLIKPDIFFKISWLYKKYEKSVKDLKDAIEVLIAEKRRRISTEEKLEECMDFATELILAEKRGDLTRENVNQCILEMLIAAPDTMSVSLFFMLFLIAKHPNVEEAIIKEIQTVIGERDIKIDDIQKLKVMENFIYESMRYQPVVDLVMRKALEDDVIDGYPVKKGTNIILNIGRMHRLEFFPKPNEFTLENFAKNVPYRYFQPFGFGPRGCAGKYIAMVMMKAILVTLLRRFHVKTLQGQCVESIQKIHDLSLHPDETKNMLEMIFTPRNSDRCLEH
Chain of Cytochrome P450 3A4 (Homo sapiens) (P08684 whole entry, looked up): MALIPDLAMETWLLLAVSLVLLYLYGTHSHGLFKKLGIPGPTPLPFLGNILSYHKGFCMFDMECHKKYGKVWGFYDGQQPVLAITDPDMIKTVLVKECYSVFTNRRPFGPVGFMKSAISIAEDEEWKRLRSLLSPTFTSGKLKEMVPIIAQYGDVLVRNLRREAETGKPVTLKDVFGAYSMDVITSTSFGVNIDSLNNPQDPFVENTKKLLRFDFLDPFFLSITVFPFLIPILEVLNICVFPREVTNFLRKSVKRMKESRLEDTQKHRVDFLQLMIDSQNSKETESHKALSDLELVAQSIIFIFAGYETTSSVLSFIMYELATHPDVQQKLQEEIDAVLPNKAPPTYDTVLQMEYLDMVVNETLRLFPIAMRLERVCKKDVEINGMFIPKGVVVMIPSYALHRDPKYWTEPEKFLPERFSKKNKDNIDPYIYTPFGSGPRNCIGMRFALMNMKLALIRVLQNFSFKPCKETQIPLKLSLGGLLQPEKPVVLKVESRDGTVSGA
Chain of rat CYP2A2, Cyp2a2 (gene 24895) (P15149 whole entry, looked up): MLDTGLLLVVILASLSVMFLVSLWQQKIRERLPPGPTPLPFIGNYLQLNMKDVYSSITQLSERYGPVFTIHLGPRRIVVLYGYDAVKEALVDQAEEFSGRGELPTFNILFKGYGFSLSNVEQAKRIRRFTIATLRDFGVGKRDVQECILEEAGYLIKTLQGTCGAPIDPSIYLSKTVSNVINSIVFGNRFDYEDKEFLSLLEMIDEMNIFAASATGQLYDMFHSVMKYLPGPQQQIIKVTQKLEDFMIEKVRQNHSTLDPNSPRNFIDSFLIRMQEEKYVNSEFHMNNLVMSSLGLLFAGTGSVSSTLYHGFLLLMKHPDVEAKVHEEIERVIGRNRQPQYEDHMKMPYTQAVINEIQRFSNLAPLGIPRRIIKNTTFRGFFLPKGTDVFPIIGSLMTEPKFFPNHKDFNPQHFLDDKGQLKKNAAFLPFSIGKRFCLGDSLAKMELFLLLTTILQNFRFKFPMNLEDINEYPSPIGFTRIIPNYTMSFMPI
Chain of human CYP2D6, CYP2D6 (gene 1565) (P10635 whole entry, looked up): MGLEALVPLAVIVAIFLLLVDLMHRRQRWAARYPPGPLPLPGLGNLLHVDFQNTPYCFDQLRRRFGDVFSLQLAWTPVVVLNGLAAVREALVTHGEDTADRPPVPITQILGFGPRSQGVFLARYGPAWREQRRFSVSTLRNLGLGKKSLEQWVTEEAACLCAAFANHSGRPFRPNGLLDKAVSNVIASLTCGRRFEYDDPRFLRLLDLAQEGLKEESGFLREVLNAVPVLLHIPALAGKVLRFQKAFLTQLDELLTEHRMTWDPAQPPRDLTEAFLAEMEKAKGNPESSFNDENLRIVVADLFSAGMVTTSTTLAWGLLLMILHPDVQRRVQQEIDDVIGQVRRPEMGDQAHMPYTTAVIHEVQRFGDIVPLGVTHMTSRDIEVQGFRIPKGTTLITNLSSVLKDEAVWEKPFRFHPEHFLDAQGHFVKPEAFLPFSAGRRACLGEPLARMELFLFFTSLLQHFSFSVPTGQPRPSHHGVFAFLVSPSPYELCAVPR
Chain of human CYP2C8, CYP2C8 (gene 1558) (P10632 whole entry, looked up): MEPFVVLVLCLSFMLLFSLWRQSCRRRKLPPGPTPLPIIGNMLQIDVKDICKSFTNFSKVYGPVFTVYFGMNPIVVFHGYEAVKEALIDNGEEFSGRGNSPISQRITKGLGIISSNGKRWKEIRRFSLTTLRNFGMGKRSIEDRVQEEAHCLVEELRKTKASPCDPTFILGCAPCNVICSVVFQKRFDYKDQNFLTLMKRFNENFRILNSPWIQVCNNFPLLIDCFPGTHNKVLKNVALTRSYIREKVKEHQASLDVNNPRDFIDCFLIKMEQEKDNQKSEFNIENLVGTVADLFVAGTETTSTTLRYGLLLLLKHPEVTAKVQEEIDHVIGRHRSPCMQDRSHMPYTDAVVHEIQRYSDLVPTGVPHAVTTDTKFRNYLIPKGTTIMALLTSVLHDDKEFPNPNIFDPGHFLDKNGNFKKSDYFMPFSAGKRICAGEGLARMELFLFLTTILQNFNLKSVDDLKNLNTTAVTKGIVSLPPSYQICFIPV
Chain of human CYP2B6, CYP2B6 (gene 1555) (P20813 whole entry, looked up): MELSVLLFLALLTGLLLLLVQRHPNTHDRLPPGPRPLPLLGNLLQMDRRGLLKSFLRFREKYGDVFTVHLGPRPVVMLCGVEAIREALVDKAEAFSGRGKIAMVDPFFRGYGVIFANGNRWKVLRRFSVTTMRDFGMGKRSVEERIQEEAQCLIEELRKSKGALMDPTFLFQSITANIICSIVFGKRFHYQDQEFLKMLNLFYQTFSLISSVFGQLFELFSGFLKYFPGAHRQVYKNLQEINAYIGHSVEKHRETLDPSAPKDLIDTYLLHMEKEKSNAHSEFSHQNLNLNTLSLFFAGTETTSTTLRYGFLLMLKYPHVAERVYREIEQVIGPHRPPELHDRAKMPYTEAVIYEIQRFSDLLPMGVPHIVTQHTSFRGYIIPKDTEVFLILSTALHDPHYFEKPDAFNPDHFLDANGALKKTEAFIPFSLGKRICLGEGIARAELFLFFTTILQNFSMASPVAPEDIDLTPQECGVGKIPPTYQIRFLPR
Chain of rat CYP2A1, Cyp2a1 (gene 24894) (P11711 whole entry, looked up): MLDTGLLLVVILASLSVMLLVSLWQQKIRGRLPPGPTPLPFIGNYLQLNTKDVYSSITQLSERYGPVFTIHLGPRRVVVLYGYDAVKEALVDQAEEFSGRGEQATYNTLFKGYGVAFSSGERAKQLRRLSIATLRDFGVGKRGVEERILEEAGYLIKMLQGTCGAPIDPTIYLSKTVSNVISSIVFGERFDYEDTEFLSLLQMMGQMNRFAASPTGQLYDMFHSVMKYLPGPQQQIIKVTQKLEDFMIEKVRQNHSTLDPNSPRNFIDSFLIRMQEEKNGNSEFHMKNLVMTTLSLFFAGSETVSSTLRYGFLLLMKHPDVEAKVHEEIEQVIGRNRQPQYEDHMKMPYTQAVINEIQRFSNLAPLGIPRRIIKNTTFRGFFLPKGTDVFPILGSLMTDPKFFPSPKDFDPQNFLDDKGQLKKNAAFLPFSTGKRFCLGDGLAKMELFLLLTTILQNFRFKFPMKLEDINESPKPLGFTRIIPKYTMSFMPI
Chain of human CYP2J2, CYP2J2 (gene 1573) (P51589 whole entry, looked up): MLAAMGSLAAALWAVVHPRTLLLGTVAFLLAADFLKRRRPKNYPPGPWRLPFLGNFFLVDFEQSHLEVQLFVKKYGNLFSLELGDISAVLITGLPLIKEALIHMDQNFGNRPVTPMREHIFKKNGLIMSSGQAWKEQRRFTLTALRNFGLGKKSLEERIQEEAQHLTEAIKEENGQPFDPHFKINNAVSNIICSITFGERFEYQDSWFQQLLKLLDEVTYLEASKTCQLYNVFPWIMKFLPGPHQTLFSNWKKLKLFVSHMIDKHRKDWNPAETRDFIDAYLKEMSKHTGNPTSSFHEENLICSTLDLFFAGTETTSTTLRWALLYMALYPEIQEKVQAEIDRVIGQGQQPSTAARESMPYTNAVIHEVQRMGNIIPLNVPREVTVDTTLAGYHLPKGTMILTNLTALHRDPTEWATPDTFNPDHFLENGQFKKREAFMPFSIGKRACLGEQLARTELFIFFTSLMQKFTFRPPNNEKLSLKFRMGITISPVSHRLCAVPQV

CCOCN(C(=O)CCl)c1c(C)cccc1CC
inactive: [1] | [2]
active: [3] 27.1 µM | [4] 15.9 µM | [5] 5.09 µM

CC[C@H](C)[C@H]1O[C@]2(C=C[C@@H]1C)C[C@@H]1C[C@@H](C/C=C(\C)[C@@H](O[C@H]3C[C@H](OC)[C@@H](O[C@H]4C[C@H](OC)[C@@H](O)[C@H](C)O4)[C@H](C)O3)[C@@H](C)/C=C/C=C3\CO[C@@H]4[C@H](O)C(C)=C[C@@H](C(=O)O1)[C@]34O)O2 (tested in a mixture with another compound)
inactive: [6] | [7] | [11]
active: [1] 10.8 µM | [2] 4.07 µM | [3] 4.56 µM | [4] 5.54 µM | [8] 2.79 µM | [9] 5.47 µM | [5] 6.36 µM | [10] 12.7 µM

CCOC1Oc2ccc(OS(C)(=O)=O)cc2C1(C)C (centres undefined)
inactive: [1] | [3] | [4]
active: [2] 10.1 µM | [12] 5.43 µM | [5] 3.56 µM | [11] 6.21 µM

C#CCN1C(=O)COc2cc(F)c(N3C(=O)C4=C(CCCC4)C3=O)cc21
active: [12] 4.2 µM | [9] 2.5 µM
inactive: [1] | [2] | [3] | [4] | [13]

O=[N+]([O-])/N=C1\NCCN1Cc1ccc(Cl)nc1
inactive: [1] | [2] | [3] | [4] | [6]

OCCOc1ccccc1
inactive: [1] | [2] | [3] | [4]

O=C1c2ccccc2C(=O)N1SC(Cl)(Cl)Cl
inactive: [1] | [2] | [4] | [14] | [5]
active: [3] 23.4 µM | [6] 1.01 µM | [8] 0.245 µM

Oc1ccc(Cl)cc1Cc1ccccc1
inactive: [6] | [7] | [13] | [16]
active: [1] 36.8 µM [middle of 7 runs] | [2] 31.7 µM [middle of 7 runs] | [4] 29.4 µM [middle of 7 runs] | [6] 3.11 µM and 2.49 µM | [12] 7.66 µM [middle of 6 runs] | [14] 10 µM | [15] 6.54 µM [middle of 7 runs] | [5] 3.27 µM [middle of 7 runs] | [10] 5.61 µM

COC(=O)c1ccccc1S(=O)(=O)NC(=O)Nc1nc(C)nc(OC)n1
active: [5] 5 µM
inactive: [1] | [2] | [3] | [4] | [14]

CCN(CC)C(=O)SCc1ccc(Cl)cc1
inactive: [1] | [2] | [3] | [4]
active: [5] 10 µM

O=C(Nc1ccccc1)Nc1cnns1
inactive: [1] | [2] | [3] | [4] | [9] | [18]
active: [17] 5.8 µM | [13] 3.55 µM | [10] 6.13 µM

CNC(=O)/C=C(\C)OP(=O)(OC)OC
inactive: [1] | [2] | [3] | [4]

O=S(=O)(O)C(F)(F)C(F)(F)C(F)(F)C(F)(F)C(F)(F)C(F)(F)C(F)(F)C(F)(F)F
active: [6] 5.35 µM | [8] 4.04 µM | [5] 5.18 µM [middle of 5 runs]
inactive: [1] | [2] | [3] | [4] | [6] | [16] | [11]
